Laboratory results: PubChem BioAssay (NCI)
The panel holds about 83,000 compounds, 20% with a hit somewhere; the sample as a whole holds those more often.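 Negative percent growth values reflect cell death: -40 means 40% of the cells present at the start died, and -100 means all died.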 A number with no mark means an inactive call. The source made the active and inactive calls. Rule for the calls: active = growth percent below 10; inactive = the rest.

tested on: HCT-116 colon; assay: NCI-60 one-dose screen, 48 h (100 = growth as untreated, 0 = no growth, -100 = all killed); conditions: 10 µM unless noted

**Q.** For `Cc1ccc(C(=O)Nc2ccc(-n3ccnc3)c(C(F)(F)F)c2)cc1C#Cc1cnc2cccnn12`, which growth is on record?
**A.** 0.409% (active)

**Q.** Which growth does the source give for `N/C(=N\c1nc2ccccc2s1)NC(=O)Nc1ccccc1F` here?
**A.** 10.2%

**Q.** `Cc1nc2sccn2c1-c1nnc(SCC(C)C)o1` was tested. Which growth did it give?
**A.** 82.8%

**Q.** Which growth does the source give for `O=[N+]([O-])c1cccc(-c2nnc3c(/C=C/c4ccc(F)cc4)nc4ccccc4n23)c1` here?
**A.** 81.1%

**Q.** With `C=CC(=O)N1CCN(c2ccc3nc4c(nc3c2C(F)(F)F)C(=O)c2ncccc2C4=O)CC1` as the compound, how does the growth read?
**A.** -25.7% (active)

**Q.** Which growth does the source give for `CN1CCN(CCS(=O)(=O)Nc2cc(-c3ccc4ncnc(Nc5ccc(F)c(Cl)c5)c4c3)cnc2Cl)CC1` here?
**A.** 27.8%

**Q.** Which growth does the source give for `COc1ccc(N=Nc2c(N)nn3c(-c4ccc(F)cc4)ccnc23)cc1` here?
**A.** 71.4%

**Q.** How did the growth turn out when `O=C(N/N=C/c1c[nH]c2ccccc12)Nc1ccc(F)c(Cl)c1` was run?
**A.** 25.5%

**Q.** For `N#CCc1nnc(NC(=O)c2ccc(-n3c(=O)[nH]c4ccccc4c3=O)cc2)s1`, which growth is on record?
**A.** 103%

**Q.** With `CCOc1ccc(-c2cc(-c3cc(C(C)C)c(O)cc3C)nn2-c2ccc(S(N)(=O)=O)cc2)cc1` as the compound, how does the growth read?
**A.** 24%

**Q.** How did the growth turn out when `CN1CCN(c2ccc3c4c(cccc24)C(=O)N(c2cccc(-c4nn(-c5ccccc5)cc4-c4nc5ccccc5s4)c2)C3=O)CC1` was run?
**A.** 79%

**Q.** For `O=C(Cn1c(-c2ccccc2)nc2ccccc21)N=Nc1c(O)[nH]c2ccc(Cl)cc12`, which growth is on record?
**A.** -23.7% (active)

**Q.** For `CCc1ccc(SC2c3cc(OC)ccc3Oc3nc(N)c(C#N)c(N)c32)cc1` (stereo unspecified), which growth is on record?
**A.** -96% (active)

**Q.** `CN(C)C(=O)c1cc(-c2ccc3ncnc(N4CCc5cc(F)c(Cl)cc54)c3c2)cnc1N` was tested. Which growth did it give?
**A.** -97.4% (active)

**Q.** For `CN1C(=O)C2(C(C#N)=C(c3ccc(Cl)cc3)Nc3c2c(-c2ccccc2)nn3-c2ccccc2)c2ccccc21` (stereo unspecified), which growth is on record?
**A.** 73.8%

**Q.** How did the growth turn out when `Cc1ccc2c(c1)/C(=C/C(=O)c1cc3ccccc3oc1=O)C(=O)N2` was run?
**A.** 18.9%

**Q.** Which growth does the source give for `N#CC1=C(c2cccs2)Nc2c(c(-c3ccccc3)nn2-c2ccccc2)C12C(=O)Nc1ccc(Cl)cc12` (stereo unspecified) here?
**A.** 11.5%

**Q.** With `O=C(NC(=S)N1CCN(c2ncnc3c2cnn3-c2ccccc2)CC1)c1ccc(Br)cc1` as the compound, how does the growth read?
**A.** 60.3%

**Q.** For `Nc1nnc(-c2cncc(Br)c2)c(-c2c[nH]c3ccc(Cl)cc23)n1`, which growth is on record?
**A.** 73.7%

**Q.** Which growth does the source give for `COc1ccc(C2=NN(C(=O)[C@H]3[C@@H](c4ccco4)c4sc(=O)[nH]c4S[C@@H]3C)C(c3ccc4ccccc4c3)C2)cc1` (stereo partly specified) here?
**A.** 16.1%

**Q.** With `CCOc1ccc2[nH]c(=O)c(C(c3nnnn3CC3CCCO3)N3CCN(Cc4ccccc4)CC3)cc2c1` (stereo unspecified) as the compound, how does the growth read?
**A.** 78%

**Q.** How did the growth turn out when `FC(F)(F)c1cc2c(Cl)ncnc2n1CCC1CCOCC1` was run?
**A.** -53.5% (active)

**Q.** `COc1cc(/C=C/C(=O)c2cnn(-c3cc(=O)[nH]c4ccc(C)cc34)c2C)cc(OC)c1OC` was tested. Which growth did it give?
**A.** -77.3% (active)

**Q.** For `O=C(N/N=C/c1c[nH]c2ccccc12)Nc1ccccc1Cl`, which growth is on record?
**A.** -12.7% (active)

**Q.** For `Nc1nn2c(-c3cc4ccccc4oc3=O)ccnc2c1N=Nc1ccccc1`, which growth is on record?
**A.** 6.75% (active)

**Q.** For `Cc1ccc(C(=O)Nc2cc(-c3ccncc3)cc(C(F)(F)F)c2)cc1C#Cc1cnc2cccnn12`, which growth is on record?
**A.** 23.4%

**Q.** How did the growth turn out when `COc1ccc(C(=O)/C=C/c2ccc3c(c2)OCCO3)cc1S(N)(=O)=O` was run?
**A.** 42.9%

**Q.** `FC(F)(F)c1cc2c(Cl)ncnc2n1CCN1CCCCC1` was tested. Which growth did it give?
**A.** 8.04% (active)

**Q.** Which growth does the source give for `COc1ccc2[nH]cc(-c3cc4nc(-c5cn(C)c6ncccc56)cc(N)n4n3)c2c1` here?
**A.** -81.3% (active)

**Q.** `Nc1nc(-c2ccccc2)c(N=Nc2ccc(Cl)cc2Cl)s1` was tested. Which growth did it give?
**A.** -80.6% (active)

**Q.** For `COc1ccc(NC(=O)Cn2c(/C=C/c3ccc([N+](=O)[O-])cc3)nc3ccccc3c2=O)cc1`, which growth is on record?
**A.** 35.6%

**Q.** Which growth does the source give for `C[C@@H]1[C@H]2C[C@@H](C[C@H]1NCc1nc3ccccc3n1C1CCCCCC1)C2(C)C` here?
**A.** 23.4%

**Q.** `COc1ccc(NC(=O)Cn2c(/C=C/c3cccc(Br)c3)nc3ccccc3c2=O)cc1` was tested. Which growth did it give?
**A.** 26.2%

**Q.** `Cc1ccc(-c2cc(C(=O)N=Nc3c(O)[nH]c4ccc(F)cc34)c3ccccc3n2)cc1` was tested. Which growth did it give?
**A.** 21%

**Q.** How did the growth turn out when `CCOC(=O)c1ccc(NC(=S)NC(=O)c2ccc(NC(=O)C(C)C)cc2OC)cc1` was run?
**A.** 23.6%

**Q.** With `CCCSc1nnc(-c2c(C)nc3sccn23)o1` as the compound, how does the growth read?
**A.** 95.7%

**Q.** How did the growth turn out when `Cc1ccc(N=Nc2c(N)nn3c(-c4cc5ccccc5oc4=O)ccnc23)cc1` was run?
**A.** 11.1%

**Q.** For `O=C(N/N=C/c1ccc(Cl)o1)c1[nH]c2ccc(Br)cc2c1-c1ccccc1`, which growth is on record?
**A.** -56.1% (active)

tested on: HCC-2998 colon; assay: as above; conditions: 10 µM unless noted

**Q.** Which growth does the source give for `Cc1ccc(C(=O)Nc2ccc(-n3ccnc3)c(C(F)(F)F)c2)cc1C#Cc1cnc2cccnn12` here?
**A.** 29.9%

**Q.** For `N/C(=N\c1nc2ccccc2s1)NC(=O)Nc1ccccc1F`, which growth is on record?
**A.** 45.9%

**Q.** For `Cc1nc2sccn2c1-c1nnc(SCC(C)C)o1`, which growth is on record?
**A.** 113%

**Q.** `O=[N+]([O-])c1cccc(-c2nnc3c(/C=C/c4ccc(F)cc4)nc4ccccc4n23)c1` was tested. Which growth did it give?
**A.** 105%

**Q.** With `C=CC(=O)N1CCN(c2ccc3nc4c(nc3c2C(F)(F)F)C(=O)c2ncccc2C4=O)CC1` as the compound, how does the growth read?
**A.** 5.17% (active)

**Q.** Which growth does the source give for `CN1CCN(CCS(=O)(=O)Nc2cc(-c3ccc4ncnc(Nc5ccc(F)c(Cl)c5)c4c3)cnc2Cl)CC1` here?
**A.** -8.06% (active)

**Q.** For `COc1ccc(N=Nc2c(N)nn3c(-c4ccc(F)cc4)ccnc23)cc1`, which growth is on record?
**A.** 108%

**Q.** For `O=C(N/N=C/c1c[nH]c2ccccc12)Nc1ccc(F)c(Cl)c1`, which growth is on record?
**A.** 3.69% (active)

**Q.** With `N#CCc1nnc(NC(=O)c2ccc(-n3c(=O)[nH]c4ccccc4c3=O)cc2)s1` as the compound, how does the growth read?
**A.** 108%

**Q.** With `CCOc1ccc(-c2cc(-c3cc(C(C)C)c(O)cc3C)nn2-c2ccc(S(N)(=O)=O)cc2)cc1` as the compound, how does the growth read?
**A.** 4.6% (active)

**Q.** How did the growth turn out when `CN1CCN(c2ccc3c4c(cccc24)C(=O)N(c2cccc(-c4nn(-c5ccccc5)cc4-c4nc5ccccc5s4)c2)C3=O)CC1` was run?
**A.** 79.2%

**Q.** How did the growth turn out when `O=C(Cn1c(-c2ccccc2)nc2ccccc21)N=Nc1c(O)[nH]c2ccc(Cl)cc12` was run?
**A.** 19.5%

**Q.** `CCc1ccc(SC2c3cc(OC)ccc3Oc3nc(N)c(C#N)c(N)c32)cc1` (stereo unspecified) was tested. Which growth did it give?
**A.** -48.3% (active)

**Q.** How did the growth turn out when `CN(C)C(=O)c1cc(-c2ccc3ncnc(N4CCc5cc(F)c(Cl)cc54)c3c2)cnc1N` was run?
**A.** -82.2% (active)

**Q.** How did the growth turn out when `CN1C(=O)C2(C(C#N)=C(c3ccc(Cl)cc3)Nc3c2c(-c2ccccc2)nn3-c2ccccc2)c2ccccc21` (stereo unspecified) was run?
**A.** 87%

**Q.** How did the growth turn out when `Cc1ccc2c(c1)/C(=C/C(=O)c1cc3ccccc3oc1=O)C(=O)N2` was run?
**A.** 106%

**Q.** Which growth does the source give for `N#CC1=C(c2cccs2)Nc2c(c(-c3ccccc3)nn2-c2ccccc2)C12C(=O)Nc1ccc(Cl)cc12` (stereo unspecified) here?
**A.** 26.1%

**Q.** With `O=C(NC(=S)N1CCN(c2ncnc3c2cnn3-c2ccccc2)CC1)c1ccc(Br)cc1` as the compound, how does the growth read?
**A.** 90.5%

**Q.** For `Nc1nnc(-c2cncc(Br)c2)c(-c2c[nH]c3ccc(Cl)cc23)n1`, which growth is on record?
**A.** 88.8%

**Q.** How did the growth turn out when `COc1ccc(C2=NN(C(=O)[C@H]3[C@@H](c4ccco4)c4sc(=O)[nH]c4S[C@@H]3C)C(c3ccc4ccccc4c3)C2)cc1` (stereo partly specified) was run?
**A.** 27.3%

**Q.** Which growth does the source give for `CCOc1ccc2[nH]c(=O)c(C(c3nnnn3CC3CCCO3)N3CCN(Cc4ccccc4)CC3)cc2c1` (stereo unspecified) here?
**A.** 122%

**Q.** With `FC(F)(F)c1cc2c(Cl)ncnc2n1CCC1CCOCC1` as the compound, how does the growth read?
**A.** -90.6% (active)

**Q.** `COc1cc(/C=C/C(=O)c2cnn(-c3cc(=O)[nH]c4ccc(C)cc34)c2C)cc(OC)c1OC` was tested. Which growth did it give?
**A.** -99% (active)

**Q.** Which growth does the source give for `O=C(N/N=C/c1c[nH]c2ccccc12)Nc1ccccc1Cl` here?
**A.** -22% (active)

**Q.** How did the growth turn out when `Nc1nn2c(-c3cc4ccccc4oc3=O)ccnc2c1N=Nc1ccccc1` was run?
**A.** 105%

**Q.** How did the growth turn out when `Cc1ccc(C(=O)Nc2cc(-c3ccncc3)cc(C(F)(F)F)c2)cc1C#Cc1cnc2cccnn12` was run?
**A.** 63.5%

**Q.** How did the growth turn out when `COc1ccc(C(=O)/C=C/c2ccc3c(c2)OCCO3)cc1S(N)(=O)=O` was run?
**A.** 99.1%

**Q.** With `FC(F)(F)c1cc2c(Cl)ncnc2n1CCN1CCCCC1` as the compound, how does the growth read?
**A.** -75.1% (active)

**Q.** With `COc1ccc2[nH]cc(-c3cc4nc(-c5cn(C)c6ncccc56)cc(N)n4n3)c2c1` as the compound, how does the growth read?
**A.** -96.5% (active)

**Q.** With `Nc1nc(-c2ccccc2)c(N=Nc2ccc(Cl)cc2Cl)s1` as the compound, how does the growth read?
**A.** -87.7% (active)

**Q.** Which growth does the source give for `COc1ccc(NC(=O)Cn2c(/C=C/c3ccc([N+](=O)[O-])cc3)nc3ccccc3c2=O)cc1` here?
**A.** 67.5%

**Q.** For `C[C@@H]1[C@H]2C[C@@H](C[C@H]1NCc1nc3ccccc3n1C1CCCCCC1)C2(C)C`, which growth is on record?
**A.** 37.6%

**Q.** Which growth does the source give for `COc1ccc(NC(=O)Cn2c(/C=C/c3cccc(Br)c3)nc3ccccc3c2=O)cc1` here?
**A.** 84.5%

**Q.** With `Cc1ccc(-c2cc(C(=O)N=Nc3c(O)[nH]c4ccc(F)cc34)c3ccccc3n2)cc1` as the compound, how does the growth read?
**A.** 35.9%

**Q.** For `CCOC(=O)c1ccc(NC(=S)NC(=O)c2ccc(NC(=O)C(C)C)cc2OC)cc1`, which growth is on record?
**A.** 67.9%

**Q.** With `CCCSc1nnc(-c2c(C)nc3sccn23)o1` as the compound, how does the growth read?
**A.** 105%

**Q.** With `Cc1ccc(N=Nc2c(N)nn3c(-c4cc5ccccc5oc4=O)ccnc23)cc1` as the compound, how does the growth read?
**A.** -21.1% (active)

**Q.** For `O=C(N/N=C/c1ccc(Cl)o1)c1[nH]c2ccc(Br)cc2c1-c1ccccc1`, which growth is on record?
**A.** -26% (active)
